Source: publication PMC5540273 (PLoS ONE, 2017)

Experiments:
Conditions in all cases: concentration: 1 μM, replicates: in singlicate; n = 1
[1] = test system: RPS6KA4(Kin.Dom.1-N-terminal)
[2] = test system: RPS6KA4(Kin.Dom.2-C-terminal)
[3] = test system: RPS6KA5(Kin.Dom.1-N-terminal)
[4] = test system: RPS6KA5(Kin.Dom.2-C-terminal)
[5] = test system: T1, RSK1(Kin.Dom.1-N-terminal)
T1 construct: gene RPS6KA1

[6] = test system: T2, RSK1(Kin.Dom.2-C-terminal)
T2 construct: gene RPS6KA1

[7] = test system: T3, RSK2(Kin.Dom.1-N-terminal)
T3 construct: gene RPS6KA3

[8] = test system: T4, RSK2(Kin.Dom.2-C-terminal)
T4 construct: gene RPS6KA3

[9] = test system: T5, RSK3(Kin.Dom.1-N-terminal)
T5 construct: gene RPS6KA2

[10] = test system: T6, RSK3(Kin.Dom.2-C-terminal)
T6 construct: gene RPS6KA2
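Note: KINOMEscan kinase panel screen.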

Structure (SMILES) | %Inh [1] [%] | %Inh [2] [%] | %Inh [3] [%] | %Inh [4] [%] | %Inh [5] [%] | %Inh [6] [%] | %Inh [7] [%] | %Inh [8] [%] | %Inh [9] [%] | %Inh [10] [%]
COc1cccc(-c2nc(-c3ccccc3)[nH]c2-c2ccncc2)c1 [SB-610250] | 2 | 0 | 7 | 41 | 19 | 7 | 12 | 26 | 11 | 0
Cc1ccc(NC(=O)c2ccc(Cl)c(Cl)c2)cc1-c1ccc(C(=O)Nc2ccncc2)cc1 [GSK1398460] | 25 | 0 | 15 | 0 | 24 | 2 | 0 | 22 | 7 | 9
CSc1ccc(NC2=C(c3ccc(Cl)cc3)C(=O)NC2=O)cc1 [SB-317658] | 28 | 0 | 2 | 30 | 6 | 0 | 11 | 0 | 0 | 0
Cl.Cl.NC(CNC(=O)c1cc(Br)c(-c2ccnc3[nH]ccc23)s1)c1ccccc1 (stereo not drawn) [GSK1322949] | 37 | 62 | 37 | 33 | 10 | 26 | 37 | 22 | 14 | 14
CN(c1ccc(NC(=O)N2CCN(CCCN3CCOCC3)CC2)cc1)c1ccnc(Nc2ccc(CS(C)(=O)=O)cc2)n1.Cl [GW830899] | 31 | 0 | 0 | 0 | 2 | 1 | 0 | 1 | 0 | 0
COc1ccc(NC(=O)c2ccoc2)cc1-c1ccc(C(=O)NCC2CC2)cc1 [GW810437] | 18 | 0 | 4 | 8 | 0 | 21 | 22 | 0 | 0 | 27
O=C(Nc1n[nH]c2nc(-c3cccc(O)c3)ccc12)C1CC1 [SB-711805] | 0 | 51 | 0 | 0 | 0 | 0 | 30 | 0 | 0 | 0
Cc1ccc(NC(=O)c2cccc(N3CCCCC3)c2)cc1-c1ccc(C(=O)NCC2CC2)cc1 [GSK1917008] | 28 | 0 | 33 | 8 | 18 | 1 | 15 | 21 | 12 | 5
COc1cc(Nc2nccc(N3CCC(NS(=O)(=O)c4ccc(NC(C)=O)cc4)CC3)n2)cc(OC)c1OC [GSK1379825] | 0 | 0 | 27 | 0 | 0 | 0 | 5 | 24 | 11 | 2
O=C1NC(=O)C(c2ccccc2Cl)=C1Nc1cccc(Cl)c1 [SB-342409] | 16 | 0 | 2 | 0 | 75 | 9 | 19 | 31 | 100 | 0
COc1cc(Nc2nccc(N3CCC(NC(=O)Nc4ccc5c(c4)OCO5)C3)n2)cc(OC)c1OC (stereo not drawn) [GSK1379766] | 0 | 0 | 1 | 18 | 22 | 2 | 5 | 0 | 10 | 5
CC(C)c1nc(-c2ccc(F)c(NS(=O)(=O)c3c(F)cccc3F)c2)c(-c2ccnc(Nc3ccc(N4CCOCC4)nc3)n2)s1 [GSK1804250] | 6 | 0 | 15 | 3 | 25 | 9 | 22 | 27 | 24 | 6
CN(c1ccc(F)c(NC(=O)c2cccc(OC(C)(C)C#N)c2Cl)c1)c1ccc2nc(NC(=O)C3CC3)sc2n1 | 0 | 0 | 11 | 6 | 0 | 1 | 0 | 59 | 0 | 0
COc1ccc(C2=C(Nc3cccc(O)c3)C(=O)NC2=O)cc1 [SB-390766] | 0 | 0 | 2 | 0 | 32 | 0 | 24 | 96.4 | 3 | 21
Cc1ccccc1CC(=O)N1CCc2cc(-c3cn(C)c4ncnc(N)c34)ccc21 [GSK2603346] | 11 | 0 | 20 | 0 | 0 | 4 | 0 | 6 | 24 | 0
Cc1ccc(O)cc1Nc1ccnc2ccc(C(C)(C)C)cc12 [GW856805] | 4 | 9 | 2 | 8 | 30 | 0 | 39 | 32 | 16 | 0
COc1cccc2c(-c3ccncc3)c(-c3ccc(F)cc3)nn12 [GW468513] | 4 | 0 | 23 | 0 | 0 | 48 | 0 | 20 | 3 | 0

Structure (SMILES) | %Inh [1] [%] | %Inh [2] [%] | %Inh [3] [%] | %Inh [4] [%] | %Inh [5] [%] | %Inh [6] [%] | %Inh [7] [%] | %Inh [8] [%] | %Inh [9] [%] | %Inh [10] [%]
Fc1cc(Cl)ccc1Nc1ccnc2cc(-c3ccc(CN4CCSCC4)o3)ccc12 [GW560106] | 18 | 0 | 23 | 0 | 0 | 25 | 0 | 48 | 0 | 6
CNc1nccc(-c2ccc3c(N)n[nH]c3c2)n1 [GSK2206003] | 3 | 91.8 | 19 | 63 | 22 | 22 | 38 | 0 | 14 | 5
Cc1cccc(Nc2nc(N[C@H]3CCCC[C@H]3N)ncc2C(N)=O)c1.Cl [GSK986310] | 32 | 0 | 22 | 0 | 46 | 20 | 53 | 28 | 23 | 12
Nc1ncnc2scc(-c3ccc(NC(=O)Cc4cc(F)ccc4F)cc3)c12.O=C(O)C(F)(F)F [SB-731254-M] | 21 | 15 | 8 | 0 | 0 | 14 | 15 | 0 | 0 | 6
CN(C)c1ncnc2nc[nH]c12 [SKF-31736] | 1 | 0 | 0 | 11 | 0 | 0 | 39 | 0 | 0 | 0
Cc1ccc(NC(=O)c2ccnc(N3CCCCC3)c2)cc1-c1ccc(C(=O)NCC2CC2)cc1 [GW775610] | 0 | 0 | 0 | 0 | 0 | 100 | 0 | 0 | 16 | 15
Cc1ccc(-c2ccc3occ(-c4ccc(S(C)=O)cc4)c3c2)nn1 (stereo not drawn) | 1 | 0 | 22 | 0 | 0 | 0 | 0 | 9 | 0 | 0
Cc1cccc(Nc2nc(NCCN)ncc2C(N)=O)c1 [GSK1292139] | 12 | 0 | 0 | 29 | 20 | 31 | 46 | 7 | 18 | 1
COC(=O)Nc1nc2ccc(Oc3ccc(NC(=O)Nc4cc(C(F)(F)F)ccc4F)cc3)cc2[nH]1.Cl [GW654607] | 15 | 0 | 0 | 0 | 0 | 13 | 0 | 35 | 12 | 0
COC(=O)Nc1nc2cc(Oc3ccc(NC(=O)Nc4cccc(SC)c4)cc3)ccc2[nH]1.Cl [GW697999] | 3 | 0 | 15 | 0 | 0 | 0 | 0 | 4 | 7 | 0
CC(C)c1nc(-c2cccc(NS(=O)(=O)c3c(F)cccc3F)c2)c(-c2ccnc(Nc3ccc(N4CCOCC4)nc3)n2)s1.Cl [GSK1723980] | 0 | 0 | 0 | 0 | 83 | 1 | 15 | 0 | 27 | 0
Nc1ncc(-c2ccc3nccc(-c4ccncc4)c3c2)cc1S(=O)(=O)N1CCCCC1 [GSK1693850] | 0 | 0 | 9 | 17 | 0 | 37 | 0 | 0 | 17 | 24
Cl.Cl.NCC(NC(=O)c1cc(-c2cccnc2)c(-c2ccnc3[nH]ccc23)s1)c1ccccc1 (stereo not drawn) [GSK1323434] | 58 | 0 | 18 | 57 | 61 | 53 | 29 | 40 | 0 | 0
Cl.N#CCc1ccc(Nc2nccc(Nc3ccc(Oc4ccccc4)cc3)n2)cc1 [GW639905] | 0 | 0 | 0 | 0 | 1 | 0 | 0 | 16 | 4 | 0
COc1cccc(C2=C(Nc3cccc(O)c3)C(=O)NC2=O)c1 [SB-390771] | 21 | 0 | 21 | 2 | 84 | 0 | 8 | 28 | 84 | 7
Nc1cccc(-c2ccc3c(N)n[nH]c3c2)c1 [GSK2193613] | 12 | 8 | 35 | 0 | 13 | 1 | 1 | 6 | 7 | 8
